This passage reports inhibition results from PubChem BioAssay AID449762 (Southern Research Specialized Biocontainment Screening …, 2010).

Among all 330,000 compounds or so, about 1,900 (0.58%) were called active. Inconclusive results (about 4%) are left out. No stated cut-off is given here; in the data, inconclusive means inhibition above about 70% without an active follow-up result; inactive means below that. A selection follows. Measured potencies and affinities stand elsewhere.

This test is described as follows: M. tuberculosis growth inhibition, HTS (AID 449762).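 Further: bacterial growth assessed after seven days of incubation.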 Conditions: M. tuberculosis H37Rv growth inhibition, 7H9 media; at 25 µM; hits give high values.
In general, inhibition refers to the drop in the measured response relative to a control, in per cent. In the case of `COCC1CCN(C(=O)c2cc(COc3ccccc3SC)on2)C1` (stereo not drawn), the inhibition was -1.2% (inactive).

On to `CSc1ccccc1OCc1cc(C(=O)N2CCSCC2)no1`, for which the inhibition was 4.18% (inactive).

`CCOC(=O)[C@@]12C(=O)C(=O)N[C@]1(c1ccccc1)C1OCCCC12` (stereo partly drawn): the inhibition was 1.95% (inactive).

`Cn1c2ccccc2c(=O)c2c(=O)n(Cc3ccco3)c(-c3ccc(F)cc3)nc21`: the inhibition was 0.8% (inactive).

As to `COc1ccc(Cn2c(-c3ccc(C)cc3)nc3c(c(=O)c4ccccc4n3C)c2=O)cc1`, the inhibition was -5.96% (inactive).

`Cc1noc(C)c1CSCC(=O)Nc1cccc(C(F)(F)F)c1`: the inhibition was -7.37% (inactive).

As to `CCCCCCc1cc2cc(C(=O)Nc3ccccc3)c(=O)oc2cc1O`, the inhibition is -5.44% (inactive).

`CCCCCCc1cc2cc(C(=O)NC)c(=N)oc2cc1O`: the inhibition was 2.6% (inactive).

Take `CCc1ccc(CNn2cnnc2SCC(=O)NC(C)(C)C)cc1`: the inhibition was -7.47% (inactive).

Regarding `CC1CN(CC(=O)Nc2ccc([N+](=O)[O-])cc2Br)CC(C)O1` (stereo not drawn), the inhibition is 0.73% (inactive).

As to `CCC/C(=N/NC(=O)c1ccccc1Cl)c1ccccc1`, the inhibition was 8.2% (inactive).

Regarding `NC(N)=NNC(=O)c1ccccc1Cl`, the inhibition was -5.25% (inactive).

On to `CN(Cc1ccccc1)CC(O)COc1ccc(CNCc2nccn2C)cc1` (stereo not drawn), for which the inhibition was -8.78% (inactive).

Turning to `NC(=O)CC(NC(=O)c1ccccc1)c1ccc(N2CCC(Cc3ccccc3)CC2)c([N+](=O)[O-])c1` (stereo not drawn), the inhibition is 5.54% (inactive).

For `CC(C)OCCCn1c(-c2ccco2)nc2nc3ccccc3nc21`, the inhibition is 0.09% (inactive).

On to `CCCCCn1c(-c2ccco2)nc2nc3ccccc3nc21`, for which the inhibition is 16.5% (inactive).

As for `C/C(=N\OCC(=O)Nc1ccccc1C(C)(C)C)c1ccc2c(c1)OCCO2`, the inhibition is 9.78% (inactive).

As to `O=C(Cn1cnc2scc(-c3ccc(Br)cc3)c2c1=O)N1CCOCC1`, the inhibition is 2.04% (inactive).

Consider `Clc1ccc(CNC23CN4CN(CN(C4)C2)C3)c(Cl)c1`, for which the inhibition is -14.8% (inactive).

As to `O=C(Nc1ccncc1)c1cc(S(=O)(=O)N2CCCC2)ccc1Cl`, the inhibition is 5.2% (inactive).

With `N#Cc1nc(-c2ccc(OCc3ccccc3Cl)cc2)oc1NCCCn1ccnc1`, the inhibition is 0.78% (inactive).

Turning to `N#Cc1nc(-c2ccc(OCc3ccc(Cl)cc3)cc2)oc1NCCCn1ccnc1`, the inhibition was 0.8% (inactive).

Consider `COc1ccc(C2C(C(C)=O)=C(O)C(=O)N2c2cccnc2)c(OC)c1` (stereo not drawn), for which the inhibition is -10.5% (inactive).

In the case of `O=C1C(Cl)=C(N2CCOCC2)C(=O)N1c1cccc(C(F)(F)F)c1`, the inhibition was 8.59% (inactive).

For the molecule `Cc1cccc(N2C(=O)C(Cl)=C(N3CCOCC3)C2=O)c1`, the inhibition is -0.44% (inactive).

With `CCOC(=O)C(=O)N1CCC(Cc2ccccc2)CC1`, the inhibition was 1.59% (inactive).

With `CCOCC(=O)N1CCC(Cc2ccccc2)CC1`, the inhibition was 12.3% (inactive).

Regarding `Cc1oc(-c2ccccc2F)nc1CSCC(=O)NC1CCCC1`, the inhibition was -11.2% (inactive).

In the case of `CC(C)(Oc1ccc(F)cc1)C(=O)OCC(=O)c1ccc(S(C)(=O)=O)cc1`, the inhibition is 3.45% (inactive).

For `CCOC(=O)c1nn(-c2cccc(Cl)c2)c2nc(Nc3ccccc3)cc(=O)n12`, the inhibition is -3.5% (inactive).

For the molecule `CCOC(=O)c1nn(-c2ccc(F)cc2)c2nc(Nc3ccccc3)cc(=O)n12`, the inhibition was 38.7% (inactive).

As for `O=C(Nc1ccccc1)C1CC(=O)n2ncnc2N1` (stereo not drawn), the inhibition was -4.59% (inactive).

On to `Cc1ccc(S(=O)(=O)N2[C@@H](c3ccc(Br)cc3)C(C(=O)O)=CC[C@H]2c2ccc(Cl)cc2)cc1`, for which the inhibition was 9.55% (inactive).

On to `CCN(CC)C(=O)c1ccc(C(=O)c2c(C)cc(C)cc2C)cc1`, for which the inhibition is -0.54% (inactive).

Consider `COc1ccc2c(Cl)c(-c3nnc(SCC(=O)c4ccccc4)n3C)sc2c1`, for which the inhibition is 5.59% (inactive).

Turning to `COc1ccc2c(Cl)c(-c3nnc(SCC(N)=O)n3C)sc2c1`, the inhibition is -4.23% (inactive).

Consider `COc1ccc(NC(=O)c2ccc3c(=O)n(-c4ccc(OC)cc4OC)c(=S)[nH]c3c2)c(OC)c1`, for which the inhibition was 40% (inactive).

On to `Cc1ccccc1-c1ncc(CN2CCC(CO)(CCCc3ccccc3)CC2)cn1`, for which the inhibition was 22.1% (inactive).

On to `CC(=O)c1cccc(CN2CCC(CO)(CCCc3ccccc3)CC2)c1`, for which the inhibition is -3.4% (inactive).

Take `Cc1c(-n2cc(C(=O)O)c(=O)c3cc(F)c(N4CCCC4)c(F)c32)c(=O)n(-c2ccccc2)n1C`: the inhibition is 5.31% (inactive).

Consider `Cc1cc(C)c(NC(=O)c2cn3c4c(c(N5CCN(C)CC5)c(F)cc4c2=O)OCC3C)c(C)c1` (stereo not drawn), for which the inhibition is 9.2% (inactive).

Turning to `CCOc1cc(S(=O)(=O)N2CCN(S(=O)(=O)CC)CC2)c(OCC)cc1-n1cnnn1`, the inhibition was 0.44% (inactive).

`O=C(O)/C=C/C(=O)Nc1nccs1`: the inhibition was -2.62% (inactive).

Regarding `O=C1C(C=NCCCN2CCCC2=O)=C(O)c2ccccc21`, the inhibition was -5.89% (inactive).

On to `COc1ccc(Cl)cc1NS(=O)(=O)c1cccc(C(=O)NC2CC2)c1`, for which the inhibition was 1.57% (inactive).

As to `COc1ccc(-c2oc(NC(=O)c3ccc(C)cc3)c(C#N)c2-c2ccc(OC)cc2)cc1`, the inhibition was 5.32% (inactive).

In the case of `COc1ccc(-c2oc(NC(C)=O)c(C#N)c2-c2ccc(OC)cc2)cc1`, the inhibition was 3.57% (inactive).

Consider `Cc1cc(C(=O)O)cc(S(=O)(=O)Nc2c(C)nn(C)c2C)c1C`, for which the inhibition was -1.21% (inactive).

`COc1cccc2cc(C(=O)OCc3ccccc3)c(=O)oc12`: the inhibition was 10.5% (inactive).

Regarding `CN1OC(COC(=O)c2ccccc2)CC1c1ccccc1` (stereo not drawn), the inhibition was 66.5% (inactive).

As to `CN1OC(COC(=O)c2ccc(Cl)cc2)CC1c1ccccc1` (stereo not drawn), the inhibition is 19.7% (inactive).

For the molecule `CCCn1cc(S(=O)(=O)c2ccc(F)cc2)c(=O)c2cc(OCC)ccc21`, the inhibition is 4.19% (inactive).

On to `CC(=O)Nc1ccc(S(=O)(=O)Oc2cccc(/C=N/N=C3/NC(=O)C(CC(=O)O)S3)c2)cc1` (stereo not drawn), for which the inhibition is -3.02% (inactive).

Regarding `O=C(Nc1cccc(C(F)(F)F)c1)C(Sc1cccc[n+]1[O-])c1ccccc1` (stereo not drawn), the inhibition was 0.11% (inactive).

For the molecule `O=C(Nc1ccc(Cl)cc1C(F)(F)F)C(Sc1cccc[n+]1[O-])c1ccccc1` (stereo not drawn), the inhibition was 16.4% (inactive).

Consider `CS(=O)(=O)N(CC(=O)Nc1ccc(Br)cc1F)C1CCCCC1`, for which the inhibition was -1.79% (inactive).

For the molecule `CC(=O)NCCC(=O)Nc1ccc(C(N)=O)cc1`, the inhibition is 3.35% (inactive).

In the case of `O=C(/C=C/c1ccc([N+](=O)[O-])cc1)OCC(=O)N1c2ccccc2Sc2ccccc21`, the inhibition is 3.32% (inactive).

In the case of `CC(C)(C)c1ccc(C(=O)C=[N+]=[N-])cc1`, the inhibition was -1.15% (inactive).

As to `CCOc1ccc(C(=O)/C=C/c2ccccc2C(F)(F)F)cc1`, the inhibition is 9.8% (inactive).

On to `COc1ccc(CC(=O)NNC(=O)CCc2ccccc2)cc1OC`, for which the inhibition is 0.55% (inactive).

Take `O=C(NCC(O)c1ccccc1)c1ccccc1` (stereo not drawn): the inhibition was -1.58% (inactive).

In the case of `Cc1ccc(C)c(Cc2c(C)nc3c(C(=O)NCc4ccc5c(c4)OCO5)cnn3c2C)c1`, the inhibition was 65.9% (inactive).

Turning to `CN1C(=O)/C(=C/c2ccc(OCc3cccc(F)c3)cc2)NC1=S`, the inhibition is 14.5% (inactive).

In the case of `COc1ccc(NC(=S)Nc2ccccn2)cc1`, the inhibition was -2.6% (inactive).

Consider `CCCNC(=S)Nc1ccccc1`, for which the inhibition was 0.1% (inactive).

With `Cc1cccc(NC(=S)Nc2ccccn2)c1`, the inhibition was -7.66% (inactive).

As for `CCCNC(=S)Nc1ccc(Oc2ccccc2)cc1`, the inhibition was -11% (inactive).

For the molecule `N#Cc1cc2c(nc1SCc1cccnc1)CCCCC2`, the inhibition is 7.53% (inactive).

Take `CC1CCN(S(=O)(=O)c2ccc(S(=O)(=O)N3CCC4(CC3)OCCO4)cc2)CC1`: the inhibition was 0.35% (inactive).

For `Cc1cc(NC(=O)/C=C/C(=O)N(CC(=O)NC2CCCC2)c2cccc3ccccc23)no1`, the inhibition is -2.08% (inactive).

Turning to `COc1ccc(CCNCC2C(Oc3ccc(Cl)cc3)C(=O)N2c2ccccc2C)cc1OC` (stereo not drawn), the inhibition is 11.7% (inactive).

Consider `COC(=O)c1ccc2c(=O)[nH]c(COC(=O)CCC(=O)c3ccc(Cl)cc3)nc2c1`, for which the inhibition is 0.04% (inactive).

As for `Cc1cc(=O)c2ccc3ccccc3c2[nH]1`, the inhibition was 10.2% (inactive).

Consider `CCCc1c(C)nc2ccc(OC)cc2c1SCCC(=O)O`, for which the inhibition is -2.63% (inactive).

Consider `COc1ccc(C(=O)Nc2cc3c(cc2Cl)OCCCO3)cc1`, for which the inhibition is 5.96% (inactive).

In the case of `CCc1ccccc1NC(=O)CSc1nc2n[nH]c(C)c2c(=N)n1-c1cccc(OC)c1`, the inhibition was 7.97% (inactive).

For the molecule `COc1cccc(NC(=O)CSc2nc3n[nH]c(C)c3c(=N)n2-c2cccc(OC)c2)c1`, the inhibition is -0.47% (inactive).

As for `O=C(CSc1ccc(Br)cc1)N1CCN(C(=O)c2ccco2)CC1`, the inhibition is 2.56% (inactive).

For `O=C(c1ccc2c(c1)OCO2)C1CCCN(Cc2cn[nH]c2-c2ccccc2)C1` (stereo not drawn), the inhibition was 4.84% (inactive).

For the molecule `COc1ccc(C(=O)C2CCCN(Cc3cn[nH]c3-c3ccccc3)C2)cc1OC` (stereo not drawn), the inhibition is 2.2% (inactive).

For `CC1Cc2cccc3c(O)c(C(=O)c4nn[nH]n4)c(=O)n1c23` (stereo not drawn), the inhibition is 14.9% (inactive).

In the case of `N#Cc1nc(COc2ccccc2)oc1N1CCCC1`, the inhibition was -0.06% (inactive).

In the case of `CC(C)NC(=O)c1onc(CSc2cccc(F)c2)c1C(=O)O`, the inhibition was 33.3% (inactive).

With `CC(C)NC(=O)c1onc(CSc2ccc(F)c(F)c2)c1C(=O)NC(C)C`, the inhibition is 8.4% (inactive).

In the case of `COc1ccc(C)cc1N(C(=O)c1snc(C(N)=O)c1N)C(C(=O)NC1CCCC1)c1ccc(F)cc1` (stereo not drawn), the inhibition was 41.8% (inactive).

In the case of `CCOC(=O)c1sc(NC(=S)NC(=O)c2cccc(Cl)c2)c(C(=O)OCC)c1C`, the inhibition was 3.64% (inactive).

As to `C#C[C@]1(O)CC[C@H]2[C@@H]3CCc4cc(O)ccc4[C@H]3CC[C@@]21C`, the inhibition is 2.29% (inactive).

For the molecule `C#C[C@]1(O)CC[C@H]2[C@@H]3CCc4cc(OC)ccc4[C@H]3CC[C@@]21C`, the inhibition is -0.52% (inactive).

Regarding `Cc1cc(C)nc(Sc2nc(Nc3ccccc3)nc(Sc3nc(C)cc(C)n3)n2)n1`, the inhibition was -5.43% (inactive).

Take `Cc1csc(SCCN2C(=O)c3ccccc3C2=O)n1`: the inhibition was 1.44% (inactive).

For `O=[N+]([O-])c1ccc2c(c1)oc1ccccc12`, the inhibition is -7.51% (inactive).

As to `O=[N+]([O-])c1ccc2nc(-c3ccccc3)oc2c1`, the inhibition is -0.96% (inactive).
